# The whole screen tested about 5,500 compounds, of which about 2,000 (36%) were called active. Inconclusive results (about 18%) are left out. This is one part of the list. Values without a mark were called inactive. Rule as the data show it: active = normalized growth mostly below about 0.91 (no sharp cut-off); inconclusive = no clear call, values can overlap the other calls; inactive = mostly above about 0.92.
# Assay: chemical genetic growth profiling, strain panel (AID 1159580);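 also: tested at 20 µM; growth read once vehicle control cultures reached saturation at 30 °C; 1 = growth at the plate median or of vehicle wells; lower values mean less growth of the strain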
# Details: S. cerevisiae deletion strains, growth OD
compound,measurement,setting,value
O=S(=O)(Nc1cc(Cl)c(Cl)cc1Cl)c1cc(C(F)(F)F)cc(C(F)(F)F)c1,normalized growth,"locus YAR019C, strain CDC15, stronger effect = lower value",0.957
same,normalized growth,"locus YBL105C, strain PKC1, stronger effect = lower value",0.956
same,normalized growth,"locus YBR135W, strain CKS1, stronger effect = lower value",0.961
same,normalized growth,"locus YBR136W, strain MEC1, stronger effect = lower value",0.954
same,normalized growth,"locus YBR160W, strain CDC28, stronger effect = lower value",0.946
same,normalized growth,"locus YDL017W, strain CDC7, stronger effect = lower value",0.959
same,normalized growth,"locus YDL028C, strain MPS1, stronger effect = lower value",0.962
same,normalized growth,"locus YDL101C, strain DUN1, stronger effect = lower value",0.972
same,normalized growth,"locus YDL108W, strain KIN28, stronger effect = lower value",0.966
same,normalized growth,"locus YDL132W, strain cdc53, stronger effect = lower value",0.963
same,normalized growth,"locus YDL214C, strain PRR2, stronger effect = lower value",0.924
same,normalized growth,"locus YDR052C, strain DBF4, stronger effect = lower value",0.941
same,normalized growth,"locus YDR054C, strain cdc34, stronger effect = lower value",0.953
same,normalized growth,"locus YDR226W, strain ADK1, stronger effect = lower value",0.956
same,normalized growth,"locus YDR477W, strain SNF1, stronger effect = lower value",0.919
same,normalized growth,"locus YER123W, strain YCK3, stronger effect = lower value",0.882
same,normalized growth,"locus YER133W, strain GLC7, stronger effect = lower value",0.937
same,normalized growth,"locus YFL009W, strain cdc4, stronger effect = lower value",0.959
same,normalized growth,"locus YFL029C, strain CAK1, stronger effect = lower value",0.955
same,normalized growth,"locus YFR003C, strain YPI1, stronger effect = lower value",0.964
same,normalized growth,"locus YFR019W, strain FAB1, stronger effect = lower value",0.916
same,normalized growth,"locus YFR028C, strain CDC14, stronger effect = lower value",0.958
same,normalized growth,"locus YGR040W, strain KSS1, stronger effect = lower value",0.9
same,normalized growth,"locus YGR052W, strain FMP48, stronger effect = lower value",0.913
same,normalized growth,"locus YGR092W, strain DBF2, stronger effect = lower value",0.892
same,normalized growth,"locus YHR030C, strain SLT2, stronger effect = lower value",0.71 (active)
same,normalized growth,"locus YHR079C, strain IRE1, stronger effect = lower value",0.897
same,normalized growth,"locus YHR082C, strain KSP1, stronger effect = lower value",0.899
same,normalized growth,"locus YHR205W, strain SCH9, stronger effect = lower value",0.946
same,normalized growth,"locus YIL147C, strain SLN1, stronger effect = lower value",0.963
same,normalized growth,"locus YJL095W, strain BCK1, stronger effect = lower value",0.963
same,normalized growth,"locus YJL128C, strain PBS2, stronger effect = lower value",0.969
same,normalized growth,"locus YJL157C, strain FAR1, stronger effect = lower value",0.892
same,normalized growth,"locus YJR016C, strain ILV3, stronger effect = lower value",0.968
same,normalized growth,"locus YJR066W, strain TOR1 (second series), stronger effect = lower value",0.92
same,normalized growth,"locus YJR066W, strain TOR1, stronger effect = lower value",0.976
same,normalized growth,"locus YKL048C, strain ELM1, stronger effect = lower value",0.906
same,normalized growth,"locus YKL067W, strain YNK1, stronger effect = lower value",0.935
same,normalized growth,"locus YKL101W, strain HSL1, stronger effect = lower value",0.902
same,normalized growth,"locus YKL193C, strain SDS22, stronger effect = lower value",0.963
same,normalized growth,"locus YKL203C, strain TOR2, stronger effect = lower value",0.955
same,normalized growth,"locus YLR113W, strain HOG1, stronger effect = lower value",0.818 (active)
same,normalized growth,"locus YLR133W, strain CKI1, stronger effect = lower value",0.903
same,normalized growth,"locus YLR403W, strain SFP1, stronger effect = lower value",0.916
same,normalized growth,"locus YML070W, strain DAK1, stronger effect = lower value",0.911
same,normalized growth,"locus YMR001C, strain CDC5, stronger effect = lower value",0.96
same,normalized growth,"locus YMR205C, strain PFK2 (second series), stronger effect = lower value",0.954
same,normalized growth,"locus YMR277W, strain FCP1, stronger effect = lower value",0.963
same,normalized growth,"locus YNL006W, strain LST8, stronger effect = lower value",0.966
same,normalized growth,"locus YNL020C, strain ARK1, stronger effect = lower value",0.89
same,normalized growth,"locus YNL161W, strain CBK1, stronger effect = lower value",0.962
same,normalized growth,"locus YNL183C, strain NPR1, stronger effect = lower value",0.916
same,normalized growth,"locus YNL207W, strain RIO2, stronger effect = lower value",0.948
same,normalized growth,"locus YNL222W, strain SSU72, stronger effect = lower value",0.962
same,normalized growth,"locus YNL307C, strain MCK1 (second series), stronger effect = lower value",0.874
same,normalized growth,"locus YOL078W, strain AVO1, stronger effect = lower value",0.959
same,normalized growth,"locus YOL136C, strain PFK27, stronger effect = lower value",0.871
same,normalized growth,"locus YOR061W, strain CKA2, stronger effect = lower value",0.93
same,normalized growth,"locus YOR119C, strain RIO1, stronger effect = lower value",0.983
same,normalized growth,"locus YOR231W, strain MKK1, stronger effect = lower value",0.913
same,normalized growth,"locus YOR329C, strain SCD5, stronger effect = lower value",0.963
same,normalized growth,"locus YPL031C, strain PHO85, stronger effect = lower value",0.917
same,normalized growth,"locus YPL153C, strain RAD53, stronger effect = lower value",0.921
same,normalized growth,"locus YPL204W, strain HRR25, stronger effect = lower value",0.881
same,normalized growth,"locus YPL209C, strain IPL1, stronger effect = lower value",0.952
same,normalized growth,"locus YPL256C, strain CLN2, stronger effect = lower value",0.813 (active)
same,normalized growth,"locus YPR025C, strain CCL1, stronger effect = lower value",0.962
same,normalized growth,"locus YPR106W, strain ISR1, stronger effect = lower value",0.946
same,normalized growth,"locus YPR111W, strain DBF20, stronger effect = lower value",0.944
same,normalized growth,"strain NNK1, stronger effect = lower value",0.956
same,normalized growth,"strain TSCII, stronger effect = lower value",0.956

# From PubChem BioAssay AID1159580 (chemical genetic matrix, 2015)
